Laboratory results reported in publication PMC11006913.
Changes are numbered by the printed parent chain.

What was measured:
Test in all cases: PBM; 200 nM protein, PBS
Settings in all cases: dsDNA, one strand shown
VENTX [1] = molecular target: T1, VENTX (Homo sapiens, UniProt O95231 78-163, R121Q)
T1 sequence: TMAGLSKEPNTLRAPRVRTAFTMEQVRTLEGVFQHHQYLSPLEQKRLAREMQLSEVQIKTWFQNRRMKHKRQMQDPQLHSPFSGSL

HOXA4 [2] = molecular target: HOXA4 (Homo sapiens, UniProt Q00056 201-287, W262R)
HOXA7 [3] = molecular target: HOXA7 (Homo sapiens, UniProt P31268 116-202)
Sequence of HOXA7 (Homo sapiens, UniProt P31268 116-202) (P31268 116-202): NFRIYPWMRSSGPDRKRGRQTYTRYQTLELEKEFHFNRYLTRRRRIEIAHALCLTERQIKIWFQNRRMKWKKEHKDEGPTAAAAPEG

ALX4 = ALX4 (Homo sapiens, UniProt Q9H161 200-286)
Sequence of ALX4 (Q9H161 200-286): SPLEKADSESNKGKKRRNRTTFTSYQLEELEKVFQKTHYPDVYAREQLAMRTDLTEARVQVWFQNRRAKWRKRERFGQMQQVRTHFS

PRRX1 [4] = molecular target: PRRX1 (Homo sapiens, UniProt P54821 80-166, F113S)
Sequence of PRRX1 (Homo sapiens, UniProt P54821 80-166, F113S) (P54821 80-166 F113S): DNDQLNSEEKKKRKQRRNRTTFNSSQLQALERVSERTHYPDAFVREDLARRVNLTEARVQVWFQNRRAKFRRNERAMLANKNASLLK

VENTX [5] = molecular target: T2, VENTX (Homo sapiens, UniProt O95231 78-163, Y115F)
T2 sequence: T1 sequence with Y38F, Q44R

HOXB6 = HOXB6 (Homo sapiens, UniProt P17509 132-218, K202E)
Sequence of HOXB6 (P17509 132-218 K202E): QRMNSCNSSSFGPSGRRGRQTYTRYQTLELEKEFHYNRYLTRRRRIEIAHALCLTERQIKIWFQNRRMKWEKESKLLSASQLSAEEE

HOXA2 [6] = molecular target: HOXA2 (Homo sapiens, UniProt O43364 129-215, R185T)
Sequence of HOXA2 (Homo sapiens, UniProt O43364 129-215, R185T) (O43364 129-215 R185T): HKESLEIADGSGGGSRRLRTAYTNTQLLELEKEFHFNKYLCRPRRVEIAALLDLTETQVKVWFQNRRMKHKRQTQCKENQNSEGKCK

HOXA4 [7] = molecular target: HOXA4 (Homo sapiens, UniProt Q00056 201-287, R217L)
Sequence of HOXA4 (Homo sapiens, UniProt Q00056 201-287, R217L) (Q00056 201-287 R217L): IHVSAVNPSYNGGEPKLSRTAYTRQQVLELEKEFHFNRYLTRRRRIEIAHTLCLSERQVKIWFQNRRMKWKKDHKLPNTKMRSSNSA

HOXB4 = HOXB4 (Homo sapiens, UniProt P17483 148-234, V174I)
Sequence of HOXB4 (P17483 148-234 V174I): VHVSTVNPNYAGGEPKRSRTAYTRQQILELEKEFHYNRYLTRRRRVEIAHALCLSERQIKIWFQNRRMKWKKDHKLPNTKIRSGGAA

PAX4 = molecular target: T3, PAX4 (Homo sapiens, UniProt O43316 9-242, R200Q)
T3 sequence: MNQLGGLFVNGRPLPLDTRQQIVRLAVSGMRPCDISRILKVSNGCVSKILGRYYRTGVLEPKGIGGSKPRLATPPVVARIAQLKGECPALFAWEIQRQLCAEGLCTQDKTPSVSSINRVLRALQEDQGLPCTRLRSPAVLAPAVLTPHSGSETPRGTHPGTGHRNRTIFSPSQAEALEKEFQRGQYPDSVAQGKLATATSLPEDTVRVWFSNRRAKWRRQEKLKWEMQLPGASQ

HOXA2 [8] = molecular target: HOXA2 (Homo sapiens, UniProt O43364 129-215, R185K)
Sequence of HOXA2 (Homo sapiens, UniProt O43364 129-215, R185K) (O43364 129-215 R185K): as the sequence (O43364 129-215 R185T) above, with T57K counted along it

HOXA4 [9] = molecular target: HOXA4 (Homo sapiens, UniProt Q00056 201-287)
Sequence of HOXA4 (Homo sapiens, UniProt Q00056 201-287) (Q00056 201-287): as the sequence (Q00056 201-287 R217L) above, with L17R counted along it

MSX2 [10] = molecular target: MSX2 (Homo sapiens, UniProt P35548 130-214)
Sequence of MSX2 (Homo sapiens, UniProt P35548 130-214) (P35548 130-214): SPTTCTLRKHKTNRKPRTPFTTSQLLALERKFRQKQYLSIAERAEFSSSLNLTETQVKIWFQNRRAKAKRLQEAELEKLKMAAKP

MSX2 [11] = molecular target: MSX2 (Homo sapiens, UniProt P35548 130-214, F161Y)
Sequence of MSX2 (Homo sapiens, UniProt P35548 130-214, F161Y) (P35548 130-214 F161Y): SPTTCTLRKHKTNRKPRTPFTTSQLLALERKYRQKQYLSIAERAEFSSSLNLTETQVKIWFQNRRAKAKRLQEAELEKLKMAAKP

VAX1 [12] = molecular target: VAX1 (Homo sapiens, UniProt Q5SQQ9 86-172, T142I)
Sequence of VAX1 (Homo sapiens, UniProt Q5SQQ9 86-172, T142I) (Q5SQQ9 86-172 T142I): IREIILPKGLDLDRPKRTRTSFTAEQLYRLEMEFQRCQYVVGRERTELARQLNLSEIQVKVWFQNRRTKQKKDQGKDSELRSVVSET

HOXA7 [13] = molecular target: HOXA7 (Homo sapiens, UniProt P31268 116-202, W177C)
Sequence of HOXA7 (Homo sapiens, UniProt P31268 116-202, W177C) (P31268 116-202 W177C): as the sequence (P31268 116-202) above, with W62C counted along it

HOXA4 [14] = molecular target: HOXA4 (Homo sapiens, UniProt Q00056 201-287, W262F)
Sequence of HOXA4 (Homo sapiens, UniProt Q00056 201-287, W262F) (Q00056 201-287 W262F): as the sequence (Q00056 201-287 R217L) above, with L17R, W62F counted along it

PRRX1 [15] = molecular target: PRRX1 (Homo sapiens, UniProt P54821 80-166)
Sequence of PRRX1 (Homo sapiens, UniProt P54821 80-166) (P54821 80-166): as the sequence (P54821 80-166 F113S) above, with S34F counted along it

VAX1 [16] = molecular target: VAX1 (Homo sapiens, UniProt Q5SQQ9 86-172, K157R)
Sequence of VAX1 (Homo sapiens, UniProt Q5SQQ9 86-172, K157R) (Q5SQQ9 86-172 K157R): as the sequence (Q5SQQ9 86-172 T142I) above, with I57T, K72R counted along it

Sequence of HOXA4 (Homo sapiens, UniProt Q00056 201-287, W262R) (Q00056 201-287 W262R): as the sequence (Q00056 201-287 R217L) above, with L17R, W62R counted along it

Sequence	binding signal (VENTX [1])	binding signal (HOXA4 [2])	binding signal (HOXA7 [3])	binding signal (ALX4)	binding signal (PRRX1 [4])	binding signal (VENTX [5])	binding signal (HOXB6)	binding signal (HOXA2 [6])	binding signal (HOXA4 [7])	binding signal (HOXB4)	binding signal (PAX4)	binding signal (HOXA2 [8])	binding signal (HOXA4 [9])	binding signal (MSX2 [10])	binding signal (MSX2 [11])	binding signal (VAX1 [12])	binding signal (HOXA7 [13])	binding signal (HOXA4 [14])	binding signal (PRRX1 [15])	binding signal (VAX1 [16])
ACAATTAA	11.7 upbm affinity estimate (log intensity, higher = more binding, comparable within an allelic series)	10.5 upbm affinity estimate (log intensity, higher = more binding, comparable within an allelic series)	11.6 upbm affinity estimate (log intensity, higher = more binding, comparable within an allelic series)	13.7 upbm affinity estimate (log intensity, higher = more binding, comparable within an allelic series)	11.2 upbm affinity estimate (log intensity, higher = more binding, comparable within an allelic series)	11.5 upbm affinity estimate (log intensity, higher = more binding, comparable within an allelic series)	10.1 upbm affinity estimate (log intensity, higher = more binding, comparable within an allelic series)	12.6 upbm affinity estimate (log intensity, higher = more binding, comparable within an allelic series)	12 upbm affinity estimate (log intensity, higher = more binding, comparable within an allelic series)	13.7 upbm affinity estimate (log intensity, higher = more binding, comparable within an allelic series)	11.8 upbm affinity estimate (log intensity, higher = more binding, comparable within an allelic series)	13.1 upbm affinity estimate (log intensity, higher = more binding, comparable within an allelic series)	13.8 upbm affinity estimate (log intensity, higher = more binding, comparable within an allelic series)	13.7 upbm affinity estimate (log intensity, higher = more binding, comparable within an allelic series)	13.4 upbm affinity estimate (log intensity, higher = more binding, comparable within an allelic series)	12.5 upbm affinity estimate (log intensity, higher = more binding, comparable within an allelic series)	8.88 upbm affinity estimate (log intensity, higher = more binding, comparable within an allelic series)	11.5 upbm affinity estimate (log intensity, higher = more binding, comparable within an allelic series)	13.3 upbm affinity estimate (log intensity, higher = more binding, comparable within an allelic series)	12.3 upbm affinity estimate (log intensity, higher = more binding, comparable within an allelic series)
TATTAGAA										11 upbm affinity estimate (log intensity, higher = more binding, comparable within an allelic series)	11 upbm affinity estimate (log intensity, higher = more binding, comparable within an allelic series)									
CAATTAGC	12.6 upbm affinity estimate (log intensity, higher = more binding, comparable within an allelic series)	10.5 upbm affinity estimate (log intensity, higher = more binding, comparable within an allelic series)	11.3 upbm affinity estimate (log intensity, higher = more binding, comparable within an allelic series)	14.1 upbm affinity estimate (log intensity, higher = more binding, comparable within an allelic series)	11.1 upbm affinity estimate (log intensity, higher = more binding, comparable within an allelic series)	12.3 upbm affinity estimate (log intensity, higher = more binding, comparable within an allelic series)		13.4 upbm affinity estimate (log intensity, higher = more binding, comparable within an allelic series)	11.9 upbm affinity estimate (log intensity, higher = more binding, comparable within an allelic series)	14 upbm affinity estimate (log intensity, higher = more binding, comparable within an allelic series)	12 upbm affinity estimate (log intensity, higher = more binding, comparable within an allelic series)	13.6 upbm affinity estimate (log intensity, higher = more binding, comparable within an allelic series)	13.9 upbm affinity estimate (log intensity, higher = more binding, comparable within an allelic series)	14.1 upbm affinity estimate (log intensity, higher = more binding, comparable within an allelic series)	13.8 upbm affinity estimate (log intensity, higher = more binding, comparable within an allelic series)	13.3 upbm affinity estimate (log intensity, higher = more binding, comparable within an allelic series)	8.77 upbm affinity estimate (log intensity, higher = more binding, comparable within an allelic series)	11.5 upbm affinity estimate (log intensity, higher = more binding, comparable within an allelic series)	13.4 upbm affinity estimate (log intensity, higher = more binding, comparable within an allelic series)	13.3 upbm affinity estimate (log intensity, higher = more binding, comparable within an allelic series)
AATTAACA	11.9 upbm affinity estimate (log intensity, higher = more binding, comparable within an allelic series)	10.8 upbm affinity estimate (log intensity, higher = more binding, comparable within an allelic series)	11.3 upbm affinity estimate (log intensity, higher = more binding, comparable within an allelic series)	13.9 upbm affinity estimate (log intensity, higher = more binding, comparable within an allelic series)	11.2 upbm affinity estimate (log intensity, higher = more binding, comparable within an allelic series)	11.7 upbm affinity estimate (log intensity, higher = more binding, comparable within an allelic series)	10 upbm affinity estimate (log intensity, higher = more binding, comparable within an allelic series)	12.6 upbm affinity estimate (log intensity, higher = more binding, comparable within an allelic series)	12.1 upbm affinity estimate (log intensity, higher = more binding, comparable within an allelic series)	13.8 upbm affinity estimate (log intensity, higher = more binding, comparable within an allelic series)	12.2 upbm affinity estimate (log intensity, higher = more binding, comparable within an allelic series)	13.1 upbm affinity estimate (log intensity, higher = more binding, comparable within an allelic series)	13.7 upbm affinity estimate (log intensity, higher = more binding, comparable within an allelic series)	13.6 upbm affinity estimate (log intensity, higher = more binding, comparable within an allelic series)	13.2 upbm affinity estimate (log intensity, higher = more binding, comparable within an allelic series)	12.6 upbm affinity estimate (log intensity, higher = more binding, comparable within an allelic series)	8.91 upbm affinity estimate (log intensity, higher = more binding, comparable within an allelic series)	11.7 upbm affinity estimate (log intensity, higher = more binding, comparable within an allelic series)	13.3 upbm affinity estimate (log intensity, higher = more binding, comparable within an allelic series)	12.8 upbm affinity estimate (log intensity, higher = more binding, comparable within an allelic series)
